# Source: article PMC9911399, “Two distinct binding modes provide the RNA-binding protein RbFox with extraordinary sequence specificity”
# Substitutions are numbered along the chain they refer to; changes in the protein carry UniProt numbers. The full ranking holds about 16,000 sequences; the median of “ka relative to ugcaugu” is about 0.0091, and the highest 2% start at about 0.032. The full list was thinned out, with the highest values kept by preference.
# T1: RBFOX1 RRM (Homo sapiens, UniProt Q9NWB1 109-208)
# T1 sequence: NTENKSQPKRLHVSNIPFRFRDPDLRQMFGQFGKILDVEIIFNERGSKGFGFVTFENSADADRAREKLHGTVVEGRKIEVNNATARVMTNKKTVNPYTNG
# B1: CCUGGCU (DNA:RNA)
# RNA: GGGAGACCGGAAUUCAGAUUGUCCCCUGGCUUUAAAUCCCGUCGUAGCCACCA
# DNA 1: CAATCTGAATTCCGGTCTCCC
# DNA 2: TGGTGGCTACGACGGGATT
# B2: AGGUGAU (DNA:RNA)
# RNA: B1 RNA with C25A, C26G, U27G, G28U, C30A
# DNA 1: CAATCTGAATTCCGGTCTCCC
# DNA 2: TGGTGGCTACGACGGGATT
# B3: UUCGAUU (DNA:RNA)
# RNA: B1 RNA with C25U, C26U, U27C, G29A, C30U
# DNA 1: CAATCTGAATTCCGGTCTCCC
# DNA 2: TGGTGGCTACGACGGGATT
# B4: GUUUGCU (DNA:RNA)
# RNA: B1 RNA with C25G, C26U, G28U
# DNA 1: CAATCTGAATTCCGGTCTCCC
# DNA 2: TGGTGGCTACGACGGGATT
# B5: AACGCCU (DNA:RNA)
# RNA: B1 RNA with C25A, C26A, U27C, G29C
# DNA 1: CAATCTGAATTCCGGTCTCCC
# DNA 2: TGGTGGCTACGACGGGATT
# B6: GUAGAGU (DNA:RNA)
# RNA: B1 RNA with C25G, C26U, U27A, G29A, C30G
# DNA 1: CAATCTGAATTCCGGTCTCCC
# DNA 2: TGGTGGCTACGACGGGATT
# B7: UGCUGAC (DNA:RNA)
# RNA: B1 RNA with C25U, C26G, U27C, G28U, C30A, U31C
# DNA 1: CAATCTGAATTCCGGTCTCCC
# DNA 2: TGGTGGCTACGACGGGATT
# B8: UGACCGU (DNA:RNA)
# RNA: B1 RNA with C25U, C26G, U27A, G28C, G29C, C30G
# DNA 1: CAATCTGAATTCCGGTCTCCC
# DNA 2: TGGTGGCTACGACGGGATT
# B9: GCCAGAC (DNA:RNA)
# RNA: B1 RNA with C25G, U27C, G28A, C30A, U31C
# DNA 1: CAATCTGAATTCCGGTCTCCC
# DNA 2: TGGTGGCTACGACGGGATT
# B10: GCCUGAC (DNA:RNA)
# RNA: B1 RNA with C25G, U27C, G28U, C30A, U31C
# DNA 1: CAATCTGAATTCCGGTCTCCC
# DNA 2: TGGTGGCTACGACGGGATT
# B11: UGACUGA (DNA:RNA)
# RNA: GGGAGACCGGAAUUCAGAUUGUCCUGACUGAUUAAAUCCCGUCGUAGCCACCA
# DNA 1: CAATCTGAATTCCGGTCTCCC
# DNA 2: TGGTGGCTACGACGGGATT
# B12: UCCUGAC (DNA:RNA)
# RNA: B1 RNA with C25U, U27C, G28U, C30A, U31C
# DNA 1: CAATCTGAATTCCGGTCTCCC
# DNA 2: TGGTGGCTACGACGGGATT
# B13: UGACUGC (DNA:RNA)
# RNA: B11 RNA with A31C
# DNA 1: CAATCTGAATTCCGGTCTCCC
# DNA 2: TGGTGGCTACGACGGGATT
# B14: UGACUGG (DNA:RNA)
# RNA: B11 RNA with A31G
# DNA 1: CAATCTGAATTCCGGTCTCCC
# DNA 2: TGGTGGCTACGACGGGATT
# B15: UGACUGU (DNA:RNA)
# RNA: B11 RNA with A31U
# DNA 1: CAATCTGAATTCCGGTCTCCC
# DNA 2: TGGTGGCTACGACGGGATT
# B16: GCCUGAA (DNA:RNA)
# RNA: B1 RNA with C25G, U27C, G28U, C30A, U31A
# DNA 1: CAATCTGAATTCCGGTCTCCC
# DNA 2: TGGTGGCTACGACGGGATT
# B17: UGACUUG (DNA:RNA)
# RNA: B11 RNA with G30U, A31G
# DNA 1: CAATCTGAATTCCGGTCTCCC
# DNA 2: TGGTGGCTACGACGGGATT
# B18: CUGACUG (DNA:RNA)
# RNA: B1 RNA with C26U, U27G, G28A, G29C, C30U, U31G
# DNA 1: CAATCTGAATTCCGGTCTCCC
# DNA 2: TGGTGGCTACGACGGGATT
# B19: CGAGAAA (DNA:RNA)
# RNA: B11 RNA with U25C, C28G, U29A, G30A
# DNA 1: CAATCTGAATTCCGGTCTCCC
# DNA 2: TGGTGGCTACGACGGGATT
# B20: GAUAUCG (DNA:RNA)
# RNA: B1 RNA with C25G, C26A, G28A, G29U, U31G
# DNA 1: CAATCTGAATTCCGGTCTCCC
# DNA 2: TGGTGGCTACGACGGGATT
# B21: GGCGCCU (DNA:RNA)
# RNA: B1 RNA with C25G, C26G, U27C, G29C
# DNA 1: CAATCTGAATTCCGGTCTCCC
# DNA 2: TGGTGGCTACGACGGGATT
# B22: UGCCCAG (DNA:RNA)
# RNA: B11 RNA with A27C, U29C, G30A, A31G
# DNA 1: CAATCTGAATTCCGGTCTCCC
# DNA 2: TGGTGGCTACGACGGGATT
# B23: UGCGAGG (DNA:RNA)
# RNA: B11 RNA with A27C, C28G, U29A, A31G
# DNA 1: CAATCTGAATTCCGGTCTCCC
# DNA 2: TGGTGGCTACGACGGGATT
# B24: GUAGCGU (DNA:RNA)
# RNA: B1 RNA with C25G, C26U, U27A, G29C, C30G
# DNA 1: CAATCTGAATTCCGGTCTCCC
# DNA 2: TGGTGGCTACGACGGGATT
# B25: UUUAAGG (DNA:RNA)
# RNA: B11 RNA with G26U, A27U, C28A, U29A, A31G
# DNA 1: CAATCTGAATTCCGGTCTCCC
# DNA 2: TGGTGGCTACGACGGGATT
# B26: GUCUUAG (DNA:RNA)
# RNA: B11 RNA with U25G, G26U, A27C, C28U, G30A, A31G
# DNA 1: CAATCTGAATTCCGGTCTCCC
# DNA 2: TGGTGGCTACGACGGGATT
# B27: UGCAUGA (DNA:RNA)
# RNA: B11 RNA with A27C, C28A
# DNA 1: CAATCTGAATTCCGGTCTCCC
# DNA 2: TGGTGGCTACGACGGGATT
# B28: UGCGUGG (DNA:RNA)
# RNA: B11 RNA with A27C, C28G, A31G
# DNA 1: CAATCTGAATTCCGGTCTCCC
# DNA 2: TGGTGGCTACGACGGGATT
# B29: UGCAGAA (DNA:RNA)
# RNA: B11 RNA with A27C, C28A, U29G, G30A
# DNA 1: CAATCTGAATTCCGGTCTCCC
# DNA 2: TGGTGGCTACGACGGGATT
# B30: UGCAUGC (DNA:RNA)
# RNA: B11 RNA with A27C, C28A, A31C
# DNA 1: CAATCTGAATTCCGGTCTCCC
# DNA 2: TGGTGGCTACGACGGGATT
# B31: UGCAUGG (DNA:RNA)
# RNA: B11 RNA with A27C, C28A, A31G
# DNA 1: CAATCTGAATTCCGGTCTCCC
# DNA 2: TGGTGGCTACGACGGGATT
# B32: UUCAUGC (DNA:RNA)
# RNA: B11 RNA with G26U, A27C, C28A, A31C
# DNA 1: CAATCTGAATTCCGGTCTCCC
# DNA 2: TGGTGGCTACGACGGGATT
# B33: UGCAUAA (DNA:RNA)
# RNA: B11 RNA with A27C, C28A, G30A
# DNA 1: CAATCTGAATTCCGGTCTCCC
# DNA 2: TGGTGGCTACGACGGGATT
# B34: AGAUGCA (DNA:RNA)
# RNA: B11 RNA with U25A, C28U, U29G, G30C
# DNA 1: CAATCTGAATTCCGGTCTCCC
# DNA 2: TGGTGGCTACGACGGGATT
# B35: UUCAUGG (DNA:RNA)
# RNA: B11 RNA with G26U, A27C, C28A, A31G
# DNA 1: CAATCTGAATTCCGGTCTCCC
# DNA 2: TGGTGGCTACGACGGGATT
# B36: UGAUGCA (DNA:RNA)
# RNA: B11 RNA with C28U, U29G, G30C
# DNA 1: CAATCTGAATTCCGGTCTCCC
# DNA 2: TGGTGGCTACGACGGGATT
# B37: GUCCUGC (DNA:RNA)
# RNA: B11 RNA with U25G, G26U, A27C, A31C
# DNA 1: CAATCTGAATTCCGGTCTCCC
# DNA 2: TGGTGGCTACGACGGGATT
# B38: UGAUUCA (DNA:RNA)
# RNA: B11 RNA with C28U, G30C
# DNA 1: CAATCTGAATTCCGGTCTCCC
# DNA 2: TGGTGGCTACGACGGGATT
# Target: T1, RBFOX1 RRM
# Assay: EMSA; HiTS-Eq, 1 nM pool, 10 min; buffer printed only for the single-RNA assays: 10 mM Tris pH 7.5, 150 mM NaCl, 3.4 mM EDTA, 0.001% NP-40, 30 C
# Details: tags: His6 N-terminal (pET28a); label: 5' 32P
# Procedure, shortened: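 Relative association constants, normalised to the cognate motif, were derived by comparing read counts of each RNA species with those of the control reaction. The RNA sequenced was the free fraction, separated by 8% native PAGE after a 10 min equilibration in 50 µL of 1 nM 5′-radiolabelled RNA (7 randomized nucleotides) with increasing concentrations of purified wild-type or mutant RbFox RRM.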
row,Binder,binding signal
1,B1,0.0127 KA relative to UGCAUGU
2,B2,0.0113 KA relative to UGCAUGU
3,B3,0.00889 KA relative to UGCAUGU
4,B4,0.0286 KA relative to UGCAUGU
5,B5,0.00525 KA relative to UGCAUGU
6,B6,0.0112 KA relative to UGCAUGU
7,B7,0.0249 KA relative to UGCAUGU
8,B8,0.0185 KA relative to UGCAUGU
9,B9,0.0114 KA relative to UGCAUGU
10,B10,0.0331 KA relative to UGCAUGU
11,B11,0.0256 KA relative to UGCAUGU
12,B12,0.0129 KA relative to UGCAUGU
13,B13,0.039 KA relative to UGCAUGU
14,B14,0.0284 KA relative to UGCAUGU
15,B15,0.032 KA relative to UGCAUGU
16,B16,0.0276 KA relative to UGCAUGU
17,B17,0.0454 KA relative to UGCAUGU
18,B18,0.0302 KA relative to UGCAUGU
19,B19,0.00724 KA relative to UGCAUGU

row,Binder,binding signal
1,B20,0.0155 KA relative to UGCAUGU
2,B21,0.00816 KA relative to UGCAUGU
3,B22,0.0164 KA relative to UGCAUGU
4,B23,0.0231 KA relative to UGCAUGU
5,B24,0.0174 KA relative to UGCAUGU
6,B25,0.0043 KA relative to UGCAUGU
7,B26,0.0121 KA relative to UGCAUGU
8,B27,0.913 KA relative to UGCAUGU
9,B28,0.0211 KA relative to UGCAUGU
10,B29,0.0113 KA relative to UGCAUGU
11,B30,1.02 KA relative to UGCAUGU
12,B31,0.965 KA relative to UGCAUGU
13,B32,0.0106 KA relative to UGCAUGU
14,B33,0.00891 KA relative to UGCAUGU
15,B34,0.0164 KA relative to UGCAUGU
16,B35,0.00704 KA relative to UGCAUGU
17,B36,0.0332 KA relative to UGCAUGU
18,B37,0.0203 KA relative to UGCAUGU
19,B38,0.0154 KA relative to UGCAUGU
